Assay results: PubChem BioAssay (Tox21)
Inconclusive results are not listed. Entries that show only a call come without a potency. The source made the active and inactive calls. Calls follow the shape of the dose curve; as a rule, active = well fitted cell-killing curve with a large enough effect in the repeat runs; inconclusive = weak or mixed curves, or effect the other way; inactive = flat fitted curve, though single readings scatter.

assay: cAMP Responsive Elements (CRE) small molecule antagonists, cell-based qHTS assay: qHTS cell viability counter screen (AID 2060913); conditions: CRE-bla HEK293T viability, CellTiter-Glo luminescence, 5 h; series mostly up to 92.4 µM; also: nearly all actives have a fitted effect of over 40% in size
Method in brief: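 HEK293T CRE-bla, 2,000 cells/well, 18 h preincubation; cpd in DMSO + NKH477 0.25 uM final, 3 h 37 C/5% CO2; LiveBLAzer 2 h RT, then CellTiter-Glo 30 min RT, luminescence.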

Structure (SMILES)	Potency
CN1CCN(c2ccccc2/C=C2\SCCN(c3ccc(Cl)c(Cl)c3)C2=O)CC1	inactive
CC(O)CN(CCN(CC(C)O)CC(C)O)CC(C)O (stereo not given)	inactive
CCCCC(CC)COCC1CO1 (stereo not given)	inactive
CC1=C(C(=O)O)N2C(=O)[C@@H](NC(=O)[C@H](N)C3=CCC=CC3)[C@H]2SC1	inactive
C/C=C/C=N/NC(=O)c1ccncc1	inactive
NC(=O)CC[C@@H](N)C(=O)O	inactive
COCCOCCOC	inactive
C[N+]1(C)CCCC(OC(=O)C(O)(c2ccccc2)c2ccccc2)C1 (stereo not given)	inactive
Cc1ccc(C(C)c2ccc(C)c(C)c2)cc1C	inactive
O=C(O)c1cc(C(=O)O)cc(C(=O)O)c1	inactive
[O]=[Zr]	inactive
CCCCCCCCCCCCCCCCCCOS(=O)(=O)O	inactive
C=CCOC(=O)c1ccccc1C(=O)OCC=C	inactive
CC(CC(=O)O)CC(C)(C)C (stereo not given)	inactive
CCCCC(CC)COC(=O)CCCCC(=O)OCC(CC)CCCC (stereo not given)	inactive
O=C(NO)C1(NS(=O)(=O)c2ccc(Oc3ccc(F)cc3)cc2)CCOCC1	inactive
COCC(=O)Nc1c(I)c(C(=O)NCC(O)CO)c(I)c(C(=O)N(C)CC(O)CO)c1I (stereo not given)	inactive
SCCc1cnccn1	inactive
COC(=O)c1cc(Cl)ccc1OC	inactive
CC(C)(C)C(=O)C1C(=O)c2ccccc2C1=O	inactive

Structure (SMILES)	Potency
CCCCO	inactive
CCCCOC(=O)C(C)OC(=O)CCC (stereo not given)	inactive
O=C(O)CONC(=O)c1ccccc1	inactive
C[C@H]1[C@@H](c2ccccc2)NC(=O)N1C	inactive
CC(C)Cc1ccc(C(C)C(=O)OCc2ccccn2)cc1 (stereo not given)	inactive
COc1cc2c(c(OC)c1OC)-c1ccc(OC)c(=O)cc1[C@@H](NC(C)=O)CC2	inactive
ClC/C=C/CCl	inactive
Cc1cccc(C(=O)O)c1	inactive
CC(C)c1ccccc1N	inactive
CCCCOCCOC(=O)COc1nc(Cl)c(Cl)cc1Cl	inactive
CC(C)NC[C@@H](O)COc1ccc(CC(N)=O)cc1	inactive
C[C@H]1COc2c(C3(N)CC3)c(F)cc3c(=O)c(C(=O)O)cn1c23	inactive
C=COCC1CCC(COC=C)CC1 (stereo not given)	inactive
FC(F)(F)C(Cl)Br (stereo not given)	inactive
C=CCOc1nc(OCC=C)nc(OCC=C)n1	inactive
CN(C)CCC=C1c2ccccc2C=Cc2ccccc21	inactive
CCCCCCOC(=O)c1ccccc1	inactive
CC(C)(C)C(=O)CC(=O)C(C)(C)C	inactive
CN1CCC[C@@H]1Cc1c[nH]c2ccc(CCS(=O)(=O)c3ccccc3)cc12	inactive
CCN1C(=O)c2ccccc2C1Nc1ccc(OCCN2CCCCC2)cc1 (stereo not given)	inactive

assay: cAMP Responsive Elements (CRE) small molecule agonists, cell-based qHTS assay: qHTS cell viability counter screen (AID 2060914); conditions: CRE-bla HEK293T viability, CellTiter-Glo luminescence, 5 h; series mostly up to 92.4 µM;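 also: viability read after 3 h of compound exposure; nearly all actives have a fitted effect of over 50% in size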
Method in brief: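 HEK 293T CRE-bla; DMEM + 10% dialyzed FBS, 25 mM HEPES; 18 h pre-incubation; compound 3 h, 37 °C/5% CO2; CellTiter-Glo added after reporter read; luminescence after 30 min RT.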

Structure (SMILES)	Potency
CN1CCN(c2ccccc2/C=C2\SCCN(c3ccc(Cl)c(Cl)c3)C2=O)CC1	inactive
CC(O)CN(CCN(CC(C)O)CC(C)O)CC(C)O (stereo not given)	inactive
CCCCC(CC)COCC1CO1 (stereo not given)	inactive
CC1=C(C(=O)O)N2C(=O)[C@@H](NC(=O)[C@H](N)C3=CCC=CC3)[C@H]2SC1	inactive
C/C=C/C=N/NC(=O)c1ccncc1	inactive
NC(=O)CC[C@@H](N)C(=O)O	inactive
COCCOCCOC	inactive
C[N+]1(C)CCCC(OC(=O)C(O)(c2ccccc2)c2ccccc2)C1 (stereo not given)	inactive
Cc1ccc(C(C)c2ccc(C)c(C)c2)cc1C	inactive
O=C(O)c1cc(C(=O)O)cc(C(=O)O)c1	inactive
[O]=[Zr]	inactive
CCCCCCCCCCCCCCCCCCOS(=O)(=O)O	inactive
C=CCOC(=O)c1ccccc1C(=O)OCC=C	inactive
CC(CC(=O)O)CC(C)(C)C (stereo not given)	inactive
CCCCC(CC)COC(=O)CCCCC(=O)OCC(CC)CCCC (stereo not given)	inactive
O=C(NO)C1(NS(=O)(=O)c2ccc(Oc3ccc(F)cc3)cc2)CCOCC1	inactive
COCC(=O)Nc1c(I)c(C(=O)NCC(O)CO)c(I)c(C(=O)N(C)CC(O)CO)c1I (stereo not given)	inactive
SCCc1cnccn1	inactive
COC(=O)c1cc(Cl)ccc1OC	inactive
CC(C)(C)C(=O)C1C(=O)c2ccccc2C1=O	inactive

Structure (SMILES)	Potency
CCCCO	inactive
CCCCOC(=O)C(C)OC(=O)CCC (stereo not given)	inactive
O=C(O)CONC(=O)c1ccccc1	inactive
C[C@H]1[C@@H](c2ccccc2)NC(=O)N1C	inactive
CC(C)Cc1ccc(C(C)C(=O)OCc2ccccn2)cc1 (stereo not given)	inactive
COc1cc2c(c(OC)c1OC)-c1ccc(OC)c(=O)cc1[C@@H](NC(C)=O)CC2	inactive
ClC/C=C/CCl	inactive
Cc1cccc(C(=O)O)c1	inactive
CC(C)c1ccccc1N	inactive
CCCCOCCOC(=O)COc1nc(Cl)c(Cl)cc1Cl	inactive
CC(C)NC[C@@H](O)COc1ccc(CC(N)=O)cc1	inactive
C[C@H]1COc2c(C3(N)CC3)c(F)cc3c(=O)c(C(=O)O)cn1c23	inactive
C=COCC1CCC(COC=C)CC1 (stereo not given)	inactive
FC(F)(F)C(Cl)Br (stereo not given)	inactive
C=CCOc1nc(OCC=C)nc(OCC=C)n1	inactive
CN(C)CCC=C1c2ccccc2C=Cc2ccccc21	inactive
CCCCCCOC(=O)c1ccccc1	inactive
CC(C)(C)C(=O)CC(=O)C(C)(C)C	inactive
CN1CCC[C@@H]1Cc1c[nH]c2ccc(CCS(=O)(=O)c3ccccc3)cc12	inactive
CCN1C(=O)c2ccccc2C1Nc1ccc(OCCN2CCCCC2)cc1 (stereo not given)	inactive
